{"source": "PubChem BioAssay AID1376", "about": "(SRMLSC, 2008)", "note": "“And” between values parts separate entries of the source, which are not always exact repeats. Identical values can stand only once. The whole screen tested about 220,000 compounds, of which about 530 (0.24%) were called active. The list comes from a sample in which actives are over-represented; it also holds similar structures and randomly drawn compounds. Results with a measured potency or affinity are listed apart. Unmarked numbers belong to inactive results. Cut-off read from the data, not from the text of the source: active = inhibition above about 13%; inconclusive = no clear call, values can overlap the other calls; inactive = below that.", "data": [{"molecular_target": "Bifunctional protein GlmU (Mycobacterium tuberculosis (strain ATCC 25618 / H37Rv)) (UniProt P9WMN3)", "sequence (P9WMN3 whole entry, looked up)": "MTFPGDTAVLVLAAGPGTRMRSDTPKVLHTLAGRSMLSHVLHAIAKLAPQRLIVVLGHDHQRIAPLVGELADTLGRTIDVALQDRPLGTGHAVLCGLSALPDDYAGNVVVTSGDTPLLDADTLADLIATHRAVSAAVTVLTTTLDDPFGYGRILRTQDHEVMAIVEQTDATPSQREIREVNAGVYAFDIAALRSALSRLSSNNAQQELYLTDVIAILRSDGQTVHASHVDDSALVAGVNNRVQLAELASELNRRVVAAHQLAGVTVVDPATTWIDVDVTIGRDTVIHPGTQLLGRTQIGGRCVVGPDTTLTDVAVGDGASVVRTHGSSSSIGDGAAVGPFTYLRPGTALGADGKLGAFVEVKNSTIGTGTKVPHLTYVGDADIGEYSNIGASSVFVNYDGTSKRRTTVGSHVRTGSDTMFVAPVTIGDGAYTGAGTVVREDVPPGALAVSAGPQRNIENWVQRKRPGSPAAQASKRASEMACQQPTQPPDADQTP", "test": "inhibition of mycobacterial GlmU enzyme – biochemical, glucosamine-1-phosphate acetyltransferase (AID 1376);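 note: 0% = complete reaction with vehicle and 100% = reaction without substrate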", "settings": "M. tuberculosis GlmU acetyltransferase enzyme assay; active compounds read high;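 tested at 30 µM in the primary screen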", "values": [{"compound": "CCC(=O)NCc1c(Cl)cccc1-n1cccc1", "inhibition": "-2.25%"}, {"compound": "CC1=CC(=O)C(C(C)C)=C/C1=N/OS(=O)(=O)c1ccccc1", "inhibition": "1.82%"}, {"compound": "CCC(C)N(CCNC(=O)CC1Oc2ccc(C)cc2NC1=O)C1CCCCC1", "note": "(configuration not stated)", "inhibition": "4.05%"}, {"compound": "O=C(CSc1nnc(Cc2cccs2)n1-c1ccccc1)NCc1ccc2c(c1)OCO2", "inhibition": "5.29%"}, {"compound": "O=[N+]([O-])c1cccc(/C=N/n2c(COc3ccccc3)n[nH]c2=S)c1", "inhibition": "9.99%"}, {"compound": "Cc1cccc(NC(=O)CN2C(=O)N/C(=C\\c3cccn3-c3cccc(C(=O)O)c3)C2=O)c1", "inhibition": "-2.01%"}, {"compound": "Cc1ccc(-n2c(SCC(=O)NC3CCS(=O)(=O)C3)nc3ccccc3c2=O)cc1", "note": "(configuration not stated)", "inhibition": "-6.07%"}, {"compound": "CCCc1cc(NCC2CCCO2)n2c(nc3ccccc32)c1C#N", "note": "(configuration not stated)", "inhibition": "7.14%"}, {"compound": "O=C1/C(=C/c2ccco2)SC(=S)N1C1CCS(=O)(=O)C1", "note": "(configuration not stated)", "inhibition": "5.66%"}, {"compound": "O=C(COc1ccc(Cc2ccccc2)cc1)c1ccc(F)cc1", "inhibition": "-3.15%"}, {"compound": "Cc1ccc2c(c1Cl)NC(C(=O)O)C1CC(Sc3ccccc3[N+](=O)[O-])C(Cl)C21", "note": "(configuration not stated)", "inhibition": "4.86%"}, {"compound": "Cc1ccc(SC(C)c2nc(-c3cccnc3)no2)cc1", "note": "(configuration not stated)", "inhibition": "-3.18%"}, {"compound": "CCN1CCN(c2cc3c(nn2)Oc2ccccc2N3C)CC1", "inhibition": "0.59%"}, {"compound": "CN(Cc1ccncc1)C1CC(=O)N(c2ccc(F)cc2)C1=O", "note": "(configuration not stated)", "inhibition": "5.02%"}, {"compound": "O=C(O)CSc1nc2ccccc2s1", "inhibition": "-6.75% and -0.54%"}, {"compound": "Cc1cc(C)cc(C(=O)N2CCN=C2c2ccccc2)c1", "inhibition": "13.7% (active)"}, {"compound": "CCOc1ccc(NC(=O)Nc2cc(C(C)C)c(O)cc2C)cc1", "inhibition": "1.34%"}, {"compound": "COC(=O)c1ccc(OCCOc2ccc(C(=O)OC)cc2)cc1", "inhibition": "-4.5%"}, {"compound": "O=C(NCCCN1CCCCCC1)c1ccc2c(Cl)c3c(nc2c1)CCCC3", "inhibition": "-1.55%"}, {"compound": "Cc1ccc(C(=O)C2CCN(CC(=O)NC3CCCCC3)CC2)cc1", "inhibition": "1.4%"}, {"compound": "CCn1c2ccccc2c2cc(NC(=O)CSc3nnc(-c4ccc(OC)cc4)n3N)ccc21", "inhibition": "1.4%"}, {"compound": "COc1ccc(C2C(C(C)=O)=C(O)C(=O)N2c2cccnc2)c(OC)c1", "note": "(configuration not stated)", "inhibition": "12.9% (active)"}, {"compound": "Cc1ccc(C[n+]2cccc(-c3ccccc3)c2)c(C)c1", "inhibition": "-2.52%"}, {"compound": "CSc1ccc(CNc2nnnn2C)cc1", "inhibition": "-1.37%"}, {"compound": "C/C(=N\\NC(=O)NC1CCCCC1)C1CCCCC1", "inhibition": "5.48%"}, {"compound": "COc1cc(/C=C2\\CC/C(=C\\c3cc(OC)c(OC)c(OC)c3)C2=O)cc(OC)c1OC", "inhibition": "-2%"}, {"compound": "COc1cc(C(=O)Nn2c(O)c(C3=c4ccccc4=NC3=O)sc2=S)ccc1O", "inhibition": "4.03%"}, {"compound": "CCCC1=C(C(=O)OCC)C(c2ccco2)C(C#N)=C(N)O1", "note": "(configuration not stated)", "inhibition": "0.05%"}, {"compound": "N#Cc1c2c(c(NCCN3CCOCC3)n3c1nc1ccccc13)CCCC2", "inhibition": "6.82%"}, {"compound": "O=C(NC12CC3CC(CC(C3)C1)C2)c1ccccc1", "inhibition": "-3.83%"}, {"compound": "O=C(O)CCCN1C(=O)c2ccc(C(=O)c3cccc([N+](=O)[O-])c3)cc2C1=O", "inhibition": "2.64%"}, {"compound": "Cc1ccc(C(C)C)cc1NC(=O)Nc1ccc([N+](=O)[O-])cc1", "inhibition": "-2.4%"}, {"compound": "O=C(Cn1nc(-c2ccccc2)c2ccccc2c1=O)Nc1cccc(O)c1", "inhibition": "3.9%"}, {"compound": "O=C(CCC(=O)c1ccc(Oc2ccccc2)cc1)Nc1cccc(Cl)c1", "inhibition": "3.77%"}, {"compound": "CCOC(=O)/C(C#N)=C/Nc1cc(OC)ccc1OC", "inhibition": "-9.19%"}, {"compound": "CCN(CC)C(=S)SCC(=O)c1ccccc1", "inhibition": "2.19%"}, {"compound": "O=c1/c(=C\\c2ccc(O)cc2)sc2n1C(c1ccccc1)C(c1ccccc1)=NN=2", "note": "(configuration not stated)", "inhibition": "15.3% (active)"}, {"compound": "CCOc1ccc2c(c1)C(=O)c1cc(OCC(=O)O)ccc1-2", "inhibition": "-3.72%"}, {"compound": "CCOc1ccccc1CNc1ccc(O)cc1", "inhibition": "12.9% (active)"}, {"compound": "CCOc1cc2c(C#N)c(N3CCCC3)nc(N)c2c(N)n1", "inhibition": "4.64%"}, {"compound": "Cc1ccc(-n2c(COc3cccc(C)c3)n[nH]c2=S)cc1", "inhibition": "1.39%"}, {"compound": "COc1ccc2nc3sc(C(=O)NCCN4CCc5ccccc5C4)cc3cc2c1", "inhibition": "15% (active)"}, {"compound": "S=c1[nH]nc(COc2ccccc2)n1/N=C/c1ccco1", "inhibition": "3.61%"}, {"compound": "COc1ccc(C(c2c(O)c3ccccc3oc2=O)c2c(C)n(C)n(-c3ccccc3)c2=O)cc1", "note": "(configuration not stated)", "inhibition": "1.51%"}, {"compound": "CCN(CC)S(=O)(=O)c1cc(NS(=O)(=O)c2cc(Cl)ccc2Cl)ccc1C", "inhibition": "3.03%"}, {"compound": "O=c1cc2oc3cc(O)c(O)cc3c(-c3ccccc3O)c-2cc1O", "inhibition": "15.4% (active)"}, {"compound": "Cc1cc(C(=O)CSc2n[nH]c(N)n2)c(C)n1-c1ccc(F)cc1", "inhibition": "13% (active)"}]}]}
